Consider 15 molecules from PubChem BioAssay (Tox21).

Assay [1] in a line: qHTS assay for small molecules that induce genotoxicity in human embryonic kidney cells expressing luciferase-tagged ATAD5 (AID 651632). Note: nearly all actives have a fitted effect of over 15% in size. Note: potency is the fitted concentration of half-maximal effect. The gist of the method: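 Quantitative HTS in HEK293T expressing luciferase-tagged ATAD5, whose levels rise upon DNA damage. Exposure ran 16 hr at 37C and 5% CO2, with luminescence read 30 min after Amplite addition at room temperature.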
In general terms: Quantitative high-throughput screening tests each substance at several concentrations.

The nature of assay [2]: qHTS assay for small molecule agonists of the p53 signaling pathway - cell viability (AID 651633; calls by dose curve; note: nearly all actives have a fitted effect of over 30% in size; note: potency is the fitted concentration of half-maximal effect). In short, it runs like this:
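Viability counter-read: CellTiter-Glo luminescence (30 min, room temperature) in the same p53RE-bla plates. These plates had been exposed to compounds for 16 h at 37 C.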

The nature of assay [3]: qHTS assay for small molecule disruptors of the mitochondrial membrane potential - cell viability (AID 720634; calls by dose curve; note: nearly all actives have a fitted effect of over 20% in size; note: potency is the fitted concentration of half-maximal effect). In short, it runs like this:
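ATP-based luminescent viability readout (CellTiter-Glo, 30 min, room temperature) in HepG2 cells multiplexed with the m-MPI membrane potential dye; compound exposure lasted 1 hr at 37 C.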

A short description of assay [4]: qHTS assay for small molecule disruptors of the mitochondrial membrane potential (AID 720635). Note: potency is the fitted concentration of half-maximal effect. The gist of the method: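 Mitochondrial membrane potential tracked with Mito-MPS dye, red aggregates (ex 540/em 590 nm) against green monomers (ex 490/em 535 nm). Compound treatment 1 hr at 37C, dye 30 min in HepG2.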
A short description of assay [5]: qHTS assay to test for compound auto fluorescence at 590 nm (red) in HepG2 cells (AID 720674). In short, it runs like this: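 We screened compounds on adherent HepG2 cells, incubating them for an hour at 37 C in 5% CO2 before reading emission at 590 nm under 540 nm excitation; values reflect equivalence to Rose Bengal sodium fluorescence.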
A short description of assay [6]: qHTS assay to test for compound auto fluorescence at 535 nm (green) in HepG2 cells (AID 720675).
Assay [7] can be described thus: qHTS assay to test for compound auto fluorescence at 460 nm (blue) in HEK293 cells (AID 720678). The gist of the method:
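After cell attachment (4-5 hr, 37C), compounds were pinned onto HEK293 monolayers in 10% dialyzed FBS medium. The blue channel (405/460 nm) was read following overnight culture. Equivalency was calculated against triamterene.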

The nature of assay [8]: qHTS assay to test for compound auto fluorescence at 590 nm (red) in HEK293 cells (AID 720679). In short, it runs like this:
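Plates of HEK293 cells (10% dialyzed FBS) are treated with 23 nL compound or DMSO vehicle after a 4-5 hr attachment period, incubated overnight at 37C, and read for red fluorescence at 540/590nm.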

The nature of assay [9]: qHTS assay to test for compound auto fluorescence at 535 nm (green) in HEK293 cells (AID 720680).
The nature of assay [10]: qHTS assay to test for compound auto fluorescence at 460 nm (blue) in HEK293 cell free culture (AID 720681). Note: potency is the fitted concentration of half-maximal effect. The gist of the method: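 Blue fluorescence (Ex 405/Em 460 nm, triamterene-equivalent) was read immediately after pin transfer of compound or DMSO into medium (DMEM, 10% FBS) without cells.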
Assay [11] is described as follows: qHTS assay to test for compound auto fluorescence at 535 nm (green) in HEK293 cell free culture (AID 720682). The gist of the method:
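Using fluorescein as calibrant, autofluorescence was quantified at 485/535 nm in cell-free DMEM containing 10% FBS after pintool addition of compound or vehicle.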

Assay [12] in a line: qHTS assay to test for compound auto fluorescence at 590 nm (red) in HEK293 cell free culture (AID 720683). The gist of the method:
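Red-channel autofluorescence of compounds in culture medium (DMEM, 10% FBS), no cells, measured at 540/590 nm. Rose Bengal sodium is the reference fluorophore for equivalence.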

Assay [13] in a line: qHTS assay to test for compound auto fluorescence at 460 nm (blue) in HepG2 cell free culture (AID 720685). Note: potency is the fitted concentration of half-maximal effect. In short, it runs like this:
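Cell-free plates of MEM plus 10% FBS received 23 nL compound or DMSO vehicle; blue-channel (405/460 nm) intensity scored against triamterene as reference fluorophore.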

Assay [14] can be described thus: qHTS assay to test for compound auto fluorescence at 535 nm (green) in HepG2 cell free culture (AID 720686).
The nature of assay [15]: qHTS assay to test for compound auto fluorescence at 460 nm (blue) in HepG2 cells (AID 720687). Note: potency is the fitted concentration of half-maximal effect. The gist of the method:
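Blue-channel autofluorescence (Ex/Em 405/460 nm, triamterene-equivalent) was measured after 1 hr compound exposure at 37 C, 5% CO2. Cells were HepG2, plated overnight at 37 C in MEM plus 10% FBS.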

A short description of assay [16]: qHTS assay to test for compound auto fluorescence at 590 nm (red) in HepG2 cell free culture (AID 720684). In short, it runs like this:
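No cells present: MEM + 10% FBS only. Compound pinned in, red label read (540/590 nm). Activity = fluorescence equivalent to Rose Bengal sodium.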

Assay [17] can be described thus: qHTS assay for small molecules that induce genotoxicity in human embryonic kidney cells expressing luciferase-tagged ATAD5 - cell viability (AID 651634; calls by dose curve; note: nearly all actives have a fitted effect of over 25% in size; note: potency is the fitted concentration of half-maximal effect). The gist of the method:
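After 15.5 hr incubation with compound at 37C, 5% CO2, HEK293T ATAD5-luciferase cells received CellTiter-Fluor reagent; fluorescence intensity was quantified following 30 min at 37C.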

Assay [18] deals with Glucocorticoid receptor (Homo sapiens) (UniProt P04150). Briefly: qHTS assay to identify small molecule agonists of the glucocorticoid receptor (GR) signaling pathway (AID 720691; active = well fitted activation curve with a large enough effect in the signal ratio in the repeat runs, not every such curve was filed as active; the % refers to the signal ratio). Particulars: GR-bla HeLa, beta-lactamase reporter ratio, 18 h; activation: at 62.4 µM (top of the series). The gist of the method:
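Cells: GR-bla HeLa, endogenous GR with stably integrated GRE-beta-lactamase reporter. Treatment 18 h, 37 C, compounds delivered in DMSO. Detection via LiveBLAzer B/G FRET substrate, 2 h RT, fluorescence intensity.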

Assay [19] has the same target. Briefly: qHTS assay to identify small molecule antagonists of the glucocorticoid receptor (GR) signaling pathway (AID 720692; active = well fitted inhibition curve with a large enough effect in the signal ratio in the repeat runs, not every such curve was filed as active; the % refers to the signal ratio). In short, it runs like this: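 Quantitative HTS in antagonist format: HeLa cells expressing endogenous GR and a stably integrated GRE-bla reporter, stimulated with 5 nM dexamethasone (final) alongside test compounds for 18 h.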

Records with an inconclusive call do not appear. Activity calls are given as the source filed them. Unless noted, calls come from the whole dose curve; as a rule, active = well fitted curve in the direction sought with a large enough effect in the repeat runs; inconclusive = weak or mixed curves; inactive = no such curve, though single readings can be large; an effect the other way counts as inactive or inconclusive.
Tags give direction and shape of the fitted curve or compound fluorescence and quenching.

Glucocorticoid receptor (Homo sapiens), sequence (P04150 whole entry, looked up): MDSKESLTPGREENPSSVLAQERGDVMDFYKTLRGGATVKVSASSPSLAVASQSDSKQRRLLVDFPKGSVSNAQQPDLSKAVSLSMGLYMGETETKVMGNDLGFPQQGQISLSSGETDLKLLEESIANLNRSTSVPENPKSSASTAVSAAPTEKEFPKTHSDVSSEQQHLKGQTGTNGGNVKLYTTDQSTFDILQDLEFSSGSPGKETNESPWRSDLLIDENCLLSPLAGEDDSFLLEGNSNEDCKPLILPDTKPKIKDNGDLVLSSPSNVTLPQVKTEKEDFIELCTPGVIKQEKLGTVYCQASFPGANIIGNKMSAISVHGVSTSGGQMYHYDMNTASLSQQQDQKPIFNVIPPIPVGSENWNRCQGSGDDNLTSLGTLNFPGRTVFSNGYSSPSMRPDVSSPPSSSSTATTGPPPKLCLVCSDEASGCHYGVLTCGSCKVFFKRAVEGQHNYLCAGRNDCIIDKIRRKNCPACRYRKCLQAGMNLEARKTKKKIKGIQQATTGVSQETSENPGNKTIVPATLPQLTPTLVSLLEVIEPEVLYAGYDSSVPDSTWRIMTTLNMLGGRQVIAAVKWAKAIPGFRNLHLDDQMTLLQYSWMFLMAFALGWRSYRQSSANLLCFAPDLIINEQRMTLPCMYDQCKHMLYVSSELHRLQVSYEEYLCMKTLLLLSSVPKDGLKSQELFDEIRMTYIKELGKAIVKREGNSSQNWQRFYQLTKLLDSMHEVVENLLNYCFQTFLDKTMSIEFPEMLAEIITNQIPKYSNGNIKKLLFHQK

As to `NCc1cccc(C2CCN(C(=O)c3ccc(C#Cc4ccccc4F)o3)CC2)c1`, the Potency entry in [1], in [3], in assay [4], in assay [6], in assay [7] and in assay [10] was “inactive” throughout. Besides, the Potency entry in assay [13], in assay [14] and in assay [15] was “inactive” in each case. Also, the Potency in assay [2] is 61.1 µM (active). The outcome in [5], in [8], in [9], in assay [11] and in assay [12] was inactive.
`Nc1ccc(N)c([N+](=O)[O-])c1`: in assay [4], the Potency is 1.09 µM (active). In addition, the molecule was called inactive in [5], in [8], in assay [9], in [12] and in assay [16]. The Potency result in assay [6], in assay [7], in assay [10], in assay [13], in assay [14] and in assay [15] was “inactive” throughout.
Take `CN(C[C@@H](CC[N+]12CCC(C3CCCCC3)(CC1)CC2)c1ccc(Cl)c(Cl)c1)C(=O)c1cc(C(F)(F)F)cc(C(F)(F)F)c1`: the Potency result in assay [1], in [7], in assay [10], in [13], in [14] and in assay [15] was “inactive” throughout. Also, in [2], the Potency is 27.3 µM (active). The call in [5], in assay [8], in [9], in assay [11], in assay [12] and in assay [16] was inactive.
As for `C=CC(N)CCC(=O)O` (stereo unspecified), the Potency entry in [1], in [17], in assay [3], in assay [6], in assay [7] and in assay [10] was “inactive” each time. Besides, the Potency result in [13], in assay [14], in assay [15], in assay [18] and in assay [19] was “inactive” each time. The molecule was called inactive in [5], in assay [8], in assay [9], in assay [11], in assay [12] and in [16].
Take `Clc1nc(C(Cl)(Cl)Cl)c(Cl)c(Cl)c1Cl`: the Potency is 61.1 µM (active) in [2] and 48.6 µM (active) in [17]. In addition, the Potency result in [3], in assay [6], in [7], in [10], in assay [13] and in assay [14] was “inactive” in each case. In addition, in assay [15], the Potency result was “inactive”. Further, the call in assay [5], in assay [8], in assay [9], in assay [11], in [12] and in assay [16] was inactive.
Regarding `CS(=O)(=O)c1ccc([C@@H](CC2CCCC2)C(=O)Nc2cnccn2)cc1Cl`, the Potency in assay [3] is 34.4 µM (active); in assay [4], 61.1 µM (active). Moreover, the call in assay [5], in assay [8], in assay [9], in assay [11], in [12] and in [16] was inactive. Moreover, the Potency result in assay [6], in [7], in assay [13], in assay [14] and in assay [15] was “inactive” throughout.
In the case of `CCCCCCCCCCCCCCCCCCNC(=O)OC1CCN(C(=O)OC[C@H](COC(=O)N(Cc2cccc[n+]2CC)C(=O)c2ccccc2OC)OC)CC1`, the Potency entry in assay [1], in [6], in [7], in assay [10], in assay [13] and in [14] was “inactive” each time. The Potency entry in [15] was “inactive”. Moreover, the Potency in [2] was 26.6 µM (active). In addition, the outcome in [5], in assay [8], in [9], in [11] and in [12] was inactive.
On to `CCC(C)(C)c1ccc(CC(C)CN2C[C@@H](C)O[C@@H](C)C2)cc1` (stereo partly specified), for which the Potency result in assay [1], in assay [3], in assay [6], in assay [7], in [10] and in [13] was “inactive” throughout. In [15], the Potency result is “inactive”. Besides, the Potency in assay [2] is 26.6 µM (active); in [4], 23.7 µM (active). The molecule was classed as inactive in [5], in [8], in assay [9], in assay [11], in [12] and in assay [16].
For the molecule `Cc1ccc2nc(-c3ccc(N)cc3)sc2c1S(=O)(=O)O`, the Potency in assay [1] is 0.85 µM (active); in assay [10], 15.8 µM (active); in assay [13], 25.1 µM [fluorescent] (active); in [15] it was 22.4 µM [fluorescent] (active). The Potency entry in assay [2], in [17], in assay [6], in assay [14], in assay [18] and in assay [19] was “inactive” throughout. In addition, the call in assay [5], in assay [8], in [9], in assay [11] and in [12] was inactive.
Consider `CCCCC[C@H](O)/C=C/[C@@H]1[C@@H](C/C=C\CCCC(=O)O)[C@@H](O)C[C@H]1O`, for which the Potency result in assay [1], in assay [17], in assay [3], in [4], in assay [6] and in assay [7] was “inactive” each time. The Potency entry in assay [10], in assay [13], in [14], in assay [15] and in [18] was “inactive” throughout. Further, the molecule was called inactive in assay [5], in assay [8], in assay [9], in assay [11], in assay [12] and in assay [16].
In the case of `CCOc1ccc([N+](=O)[O-])cc1`, the Potency entry in assay [1], in assay [6], in assay [7], in assay [10], in assay [13] and in assay [14] was “inactive” each time. Further, in assay [15], the Potency entry is “inactive”. The Potency in [2] is 62 µM (active); in assay [3], 55.3 µM (active); in assay [4] it was 3.91 µM (active). Besides, the molecule was classed as inactive in assay [5], in [8], in [9], in [11], in assay [12] and in [16].
In the case of `O=C(Nc1ccccc1)c1cc(Cl)ccc1O`, the Potency entry in assay [1], in assay [6], in assay [7], in [10], in assay [13] and in assay [14] was “inactive” in each case. For the same molecule, the Potency result in [15] and in [18] was “inactive” throughout. Also, the Potency in assay [2] was 17.2 µM (active); in [3], 1.93 µM (active); in [4], 0.386 µM (active). Besides, the molecule was classed as inactive in assay [5], in assay [8], in assay [9], in assay [11] and in assay [12].
Regarding `O=C(CCN1CCC(c2ccccc2)C1)c1ccc2c(c1)OCCO2` (stereo unspecified), the Potency entry in assay [1], in assay [17], in assay [3], in assay [4], in assay [6] and in [7] was “inactive” in each case. Besides, the Potency result in assay [10], in [13], in assay [14], in assay [15] and in assay [18] was “inactive” in each case. In addition, the molecule was classed as inactive in assay [5], in assay [8], in assay [9], in assay [11], in [12] and in assay [16].
Regarding `CCCCCCCC/C=C\CCCCCCCC(=O)N(CCO)CCO`, the Potency result in assay [1], in assay [17], in assay [3], in [6], in assay [7] and in assay [10] was “inactive” each time. Besides, the Potency result in [13], in assay [14] and in [15] was “inactive” each time. Also, the molecule was called inactive in assay [5], in assay [8], in [9], in assay [11], in [12] and in assay [16].
For `COc1ccc2ccccc2c1`, the outcome in assay [5], in assay [8], in [9], in assay [11], in [12] and in assay [16] was inactive. Besides, the Potency result in assay [6], in [7], in [10], in assay [13], in assay [14] and in assay [15] was “inactive” each time.
